Data: PubChem BioAssay (NCATS)
Results filed as inconclusive are left out. Where a call stands in place of a potency, no number is given. Values without a mark were called inactive. Calls of active or inactive are those of the source. Calls come from the whole dose curve; as a rule, active = well fitted inhibition curve with a large enough effect; inconclusive = small, poorly fitted or top-dose-only effect; inactive = flat fitted curve, though single readings scatter.

Target: Aldehyde dehydrogenase, mitochondrial (Homo sapiens) (UniProt P05091)
Assay: qHTS for Inhibitors of the Aldehyde Dehydrogenase Family (ALDH2) Primary screen (AID 2061308); note: nearly all actives have a fitted effect of over 55% in size
Conditions: ALDH2 enzyme inhibition qHTS, 1536-well; series mostly up to 56 µM

SMILES | Potency | activity change, negative = inhibition
Cc1cc(F)ccc1-c1nc(NCCN=C(N)NC#N)nc2c1ccc(=O)n2-c1c(F)cccc1F | inactive | –
CCC/C=C/C=C/C1CC(O)C2(O)C(=O)OCC12 (stereo not given) | inactive | –
CC(O)C1CCC2C3CCC4CC(OC5OC(C(=O)O)C(O)C(O)C5O)CCC4(C)C3CCC12C (stereo not given) | inactive | –
CC(=O)O[C@@H]1[C@H](O[C@@H]2O[C@@H](CO)[C@H](O)[C@H]2O)[C@@H](O[C@@H]2O[C@@H](C)[C@H](O[C@@H]3OC[C@@H](O)[C@H](O)[C@H]3O)[C@@H](O)[C@H]2O)[C@H](OC(=O)[C@]23CCC(C)(C)C[C@H]2C2=CCC4[C@@]5(C)CC[C@H](O[C@@H]6O[C@H](C(=O)O)[C@@H](O)[C@H](O)[C@H]6O[C@@H]6O[C@H](CO)[C@H](O)[C@H](O)[C@H]6O)[C@@](C)(C=O)C5CC[C@@]4(C)[C@]2(C)CC3)O[C@@H]1C (stereo not given in full) | – | 4.21% [at 11.2 µM]
CC(=O)O[C@@H]1[C@H](O[C@@H]2O[C@H](CO)[C@@H](O)[C@H](O)[C@H]2O)[C@@H](O[C@@H]2O[C@@H](C)[C@H](O)[C@@H](O[C@@H]3O[C@H](CO)[C@@H](O)[C@H](O)[C@H]3O)[C@H]2O)[C@H](OC(=O)C23CCC4(C)C(=CCC5C6(C)CC(O)C(O[C@@H]7O[C@H](C(=O)O)[C@@H](O)[C@H](O)[C@H]7O)C(C)(C(=O)O)C6CCC54C)C2CC(C)(C)CC3O)O[C@@H]1C (stereo not given in full) | – | -6.27% [at 11.2 µM]
C[C@@H]1C(=O)O[C@H](C)[C@H]1CC(=O)[C@](C)(O)[C@H]1CC[C@@]2(O)C3=CC(=O)[C@@H]4C[C@@H](O)[C@@H](O)C[C@]4(C)C3CC[C@]12C (stereo not given in full) | inactive | –
O=C(Nc1ccc(-c2ccncc2)cc1)N[C@H](CO)c1ccccc1 | inactive | –
CN1CCc2nc(C(=O)N[C@@H]3C[C@@H](C(=O)N(C)C)CC[C@@H]3NC(=O)C(=O)Nc3ccc(Cl)cn3)sc2C1 | inactive | –
C=CCc1ccc(O[C@@H]2O[C@H](CO[C@@H]3O[C@H](CO)[C@@H](O)[C@H](O)[C@H]3O)[C@@H](O)[C@H](O)[C@H]2O)c(O)c1 | inactive | –
CC1=CC(=O)CC(C)(C)[C@@]1(O)CC[C@@H](C)O[C@@H]1O[C@H](CO)[C@@H](O)[C@H](O)[C@H]1O | inactive | –
CN(C)CC#CCCC(=O)C(O)(c1ccccc1)C1CCC1 (stereo not given) | inactive | –
O=C(O)C[C@H]1CCC(=O)[C@@H]1C/C=C\CCOC1OC(CO)C(O)C(O)C1O (stereo not given in full) | inactive | –
Nc1nc2c(c(=O)[nH]1)C[C@@H](CCc1ccc(C(=O)N[C@@H](CCC(=O)O)C(=O)O)cc1)CN2 | inactive | –
C/C(=C\CCC(C)CCO)C(=O)O[C@@H]1[C@@H](O)[C@H](OC2OC=C(C(=O)O)C3CCC(C)(O)C23)O[C@H](CO)[C@H]1O (stereo not given in full) | inactive | –
CCC(CC)(NC(=O)C(C)C)C(=O)N[C@@H](CCCN=C(N)N)C(=O)NC1(C(=O)NC(c2ccc(F)cc2)c2ccc(F)cc2)CCCC1 | inactive | –
O=C(NCC(O)CO)c1ccncc1Nc1ccc(I)cc1F (stereo not given) | inactive | –
COc1cccc(OC)c1-c1ccc(C[C@H](NC(=O)c2c(Cl)cccc2Cl)C(=O)O)cc1 | inactive | –
C=C1C(OC(C)=O)C(=O)C2C(C)(C)C(OC(C)=O)CCC2(C)C1CC(OC(C)=O)/C(C)=C/COC(C)=O (stereo not given) | inactive | –
CC1CCC2C(C(=O)O)=CC3CC(C)(C)CC132 (stereo not given) | inactive | –
C=C1CCC2C(C)(C)C(O)CCC2(C)C1CCC(C)CCOC(C)=O (stereo not given) | inactive | –

SMILES | Potency | activity change, negative = inhibition
C=C1CC23CC1CCC2C12OC(=O)C(C)(C(O)C(O)C1O)C2C3C(=O)O (stereo not given) | inactive | –
C/C=C(\C)C(=O)OC1CC2C(CC=C3CC(OC4CC(OC)C(OC5CC(OC)C(OC6CC(OC)C(OC7CC(OC)C(OC8CC(OC)C(OC9OC(CO)C(O)C(O)C9O)C(C)O8)C(C)O7)C(C)O6)C(C)O5)C(C)O4)CCC32C)C2(O)CCC(C(C)=O)C12C (stereo not given) | – | 14.2% [at 11.2 µM]
COc1cc(C2c3cc(O)c(OC)cc3CC(CO)C2CO)ccc1O (stereo not given) | inactive | –
C/C(=C/CO)CC[C@@H]1[C@@](C)(O)CCC2C(C)(C)CCC[C@]21C (stereo not given in full) | inactive | –
CC12CCC(OC3OC(CO)C(O)C(OC4OC(CO)C(O)C(O)C4O)C3O)CC1=CCC1C2CCC2(C)/C(=C3/COC(=O)C3)CCC12O (stereo not given) | inactive | –
C=C1C(=O)OC2C1C(O)CC1(C)C(O)CCC(C=O)C21 (stereo not given) | inactive | –
C=CC(C)(O)CC[C@H]1C(=C)CCC2[C@](C)(C(=O)O)CCC[C@@]21C (stereo not given in full) | inactive | –
CCCCC(=O)N(Cc1ccc(-c2ccccc2-c2nn[nH]n2)cc1)C(C(=O)O)C(C)C (stereo not given) | inactive | –
COC1CC(=O)C23C(=O)NC(CC(C)C)C2C(C)C(C)=CC3/C=C(\C)CCCC1O (stereo not given) | inactive | –
C=C1CC2C3(C)C(O)CC(=O)C(C)(C)C3C(O)C(OC(C)=O)C2(C)C2C(=O)OC(C)(C(=O)OC)C(=O)C12C (stereo not given) | inactive | –
C=C(COC(=O)C(O)C(O)CN)C12OC1C1(C)C(=CC2=O)C(O)C(O)CC1C (stereo not given) | inactive | –
CC1(C)CCC[C@@]2(C)[C@H]1[C@H](O)C=C(CO)[C@]2(O)CO | inactive | –
CC1=C2C=C(CO)C(CO)CCC2(C)CCC1=O (stereo not given) | inactive | –
CC1CCC(=O)CC(SCC(O)C(=O)O)CCC(=O)O1 (stereo not given) | inactive | –
COCC(c1ccc(C(F)(F)F)cc1)N1CCN(C2(C)CCN(C(=O)c3c(C)ncnc3C)CC2)CC1C (stereo not given) | inactive | –
C=C(C(=O)OC)C1C(O)CC2(C)C(O)CCC(=O)C2C1O (stereo not given) | inactive | –
O=C1CCC(c2ccccc2)(C2CCN(Cc3ccc(I)cc3)CC2)C(=O)N1 (stereo not given) | inactive | –
Clc1ccc(Nc2nc3ccccc3c3nc(C4CCCCC4)[nH]c23)cc1Cl | inactive | –
C/C=C(/C)C(=O)O[C@H]1C[C@]2(C)O[C@@H]2[C@@H](OC(C)=O)[C@@]2(C)CC[C@@](O)(C(C)C)[C@H]12 | inactive | –
C[C@@H]1O[C@@H](O[C@H]2[C@H](O[C@H]3CC[C@@]4(C)C(CC[C@]5(C)C4C=C[C@]46OC[C@@]7(CCC(C)(C)C[C@H]74)[C@@H](O[C@@H]4O[C@@H](C)[C@H](O)[C@@H](O)[C@H]4O)C[C@]65C)[C@]3(C)CO)O[C@H](CO)[C@@H](O)[C@@H]2O[C@@H]2O[C@H](CO)[C@@H](O)[C@H](O)[C@H]2O)[C@H](O)[C@H](O)[C@H]1O (stereo not given in full) | inactive | –
